Bioassay records (PubChem BioAssay)
B2AR arrestin – beta2AR (human) beta-arrestin recruitment activity | beta-arrestin recruitment to beta2AR, cell-based reporter | AID 492947 | 0.02% of 330,000 active | Potency, µM (series often up to 46.1 µM), actives largely listed as activators; further: nearly all actives have a fitted effect of over 65% in size
Target sequence (P07550 whole entry, looked up): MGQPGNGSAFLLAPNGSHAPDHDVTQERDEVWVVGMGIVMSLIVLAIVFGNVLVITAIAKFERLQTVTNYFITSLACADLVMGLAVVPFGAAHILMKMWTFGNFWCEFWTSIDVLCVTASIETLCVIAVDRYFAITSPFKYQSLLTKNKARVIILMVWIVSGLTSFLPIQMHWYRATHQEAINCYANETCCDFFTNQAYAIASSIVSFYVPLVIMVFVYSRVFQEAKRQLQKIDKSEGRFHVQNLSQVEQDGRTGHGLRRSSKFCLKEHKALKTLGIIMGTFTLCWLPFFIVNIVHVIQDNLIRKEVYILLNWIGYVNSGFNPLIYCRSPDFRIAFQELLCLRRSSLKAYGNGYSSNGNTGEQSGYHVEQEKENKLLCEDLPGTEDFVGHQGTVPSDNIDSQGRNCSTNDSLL
Six1-Eya2 inh – inhibitors of human Six1/Eya2 interaction; Q15475+O00167; AID 651725; activity change, % (no concentration beside the values); AlphaScreen GST-Six1/His-Eya2 binding, biochemical; stronger effect = lower value; 0.56% of 360,000 active; in the data active means activity change below about -65%; inconclusive means mostly about -30% to -63%
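GST-Six1 + His-Eya2 (5X stock: 250/500 nM); Tris pH 8.0, 300 mM NaCl, 0.05% BSA, 0.02% Tween 20; GSH donor/Ni acceptor beads; 1 h 37 °C dark; AlphaScreen readout.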
Eya2 phos inh – blocks the phosphatase activity of human Eya2; recombinant Eya2, OMFP fluorescence dephosphorylation (OMFP is methylfluorescein phosphate); Potency, µM (series often up to 76.9 µM), most hits filed as inhibitors; 0.006% of 330,000 active; AID 488837
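Eya2 (0.2 uM) preincubated 10 min at ambient with compound, then OMFP substrate added at 50 uM; 10 min reaction in 50 mM HEPES pH 7.5, 50 mM NaCl, 5 uM MgCl2, 0.05% BSA, 1 mM DTT. Fluorescence read at Ex 485/Em 525 nm.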
L3MBTL1 inh – inhibitors of human L3MBTL1; Q9Y468; AlphaScreen L3MBTL1–H3K9me1 peptide binding; Potency, µM (highest dose often 57.1 µM), usual class: inhibitors; 0.66% of 230,000 active; AID 485360; further: nearly all actives have a fitted effect of over 60% in size
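L3MBTL1 50 nM + b-AHA-H3(1-15)K9me1 75 nM, 30 min RT; compound added, 30 min RT; streptavidin donor/Ni-chelate acceptor beads 10 ug/mL each final, 30 min RT dark; AlphaScreen read.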
CtBP-E1A blk – CtBP/E1A binding inhibition; AlphaScreen GST-E1A/His-CtBP binding, 1536-well; stronger effect = lower value; 0.49% of 340,000 active; activity change, % (concentration not given with the values); in the data active means activity change below about -65%; inconclusive means mostly about -30% to -63%
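In 5 uL wells, 23 nL compound meets equimolar GST-E1A and His-CtBP (5X stock 125 nM each) for 2 h, 37 °C. Beads (5X, 50 ug/mL) then 1 h, 37 °C, dark.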
Numbers stand for hits; . = inactive; ? = inconclusive; / = no result shown; [ ] = another dose, or the depositor's remark. Sampled rows, rich in hits. Any-hit rate of the full collection: about 0.9%. Unless noted, the call rests on the fitted dose curve; in most records, active means well fitted curve in the direction sought with a large enough effect; inconclusive means small, poorly fitted or top-dose-only effect, or another doubt; inactive means no such curve, though single readings can be large; an effect the other way counts as inactive or inconclusive.

SMILES	B2AR arrestin	Six1-Eya2 inh	Eya2 phos inh	L3MBTL1 inh	CtBP-E1A blk
O=C(/C(=N/N=C/c1ccc(O)c(O)c1O)c1ccccc1)c1ccccc1	.	.	.	20µM	.
O=c1cc(-c2ccc(O)c(O)c2)oc2cc(O)c([C@@H]3O[C@H](CO)[C@@H](O)[C@H](O)[C@H]3O)c(O)c12	.	?	.	?	.
Cc1ccc2nc(-c3ccncc3)c(Nc3ccccc3)n2c1	.	.	.	.	.
CC(=NNc1nc2ccccc2s1)c1ccncn1	/	?	/	/	-78.1
CN(C)c1cc2c(c(N(C)C)c1)C(=O)c1ccccc1C2=O	.	-81	.	18µM	-81
C=CCn1c(O)c(N=Nc2ccccc2O)c2ccccc21	.	.	.	.	.
CCOC(=O)C1=C(C)N(C[C@@H]2CC[C@@H](Cc3ccc(-c4ccccc4)cc3)O2)C(=O)NC1c1ccc(SCc2ccco2)c([N+](=O)[O-])c1 (stereo partly specified)	.	.	.	31.6µM	.
O=C1C=C(N2CCOCC2)c2ccccc2C1=O	.	?	.	.[2.29 µM]	.
O=C(c1ccc2c(=O)n3c(nc2c1)CCCCC3)N1CCc2ccccc21	.	.	.	/	/
CC1CCN(S(=O)(=O)CCNC(=O)c2ccc(F)cc2)CC1	.	.	.	.	.
COc1cc(NC(=O)C2CCCN(S(=O)(=O)c3ccc4c(c3)CCCN4C(C)=O)C2)cc(OC)c1 (stereo unspecified)	.	?	.	/	-65.1
CCOC(=O)C1=C(COC(=O)/C=C/c2ccc(OC)cc2)NC(=O)NC1C (stereo unspecified)	.	.	.	.	.
O=C(Nc1nc(-c2ccccn2)cs1)c1ccc(F)c(S(=O)(=O)N2CCOCC2)c1	.	-93	.	?	-93
O=C(CSc1nnc(SCc2ccccc2)s1)N/N=C/C=C/c1ccco1	.	.	.	28µM	.
CC(/C=N/NC(=O)c1nnn(-c2nonc2N)c1C(C)C)=C\c1ccco1	.	.	.	/	.
NC(=S)N/N=C\c1c2ccccc2cc2ccccc12	.	.	.	.	.
CCNc1ccc(Br)cc(C(=O)/C=C/c2ccc(Cl)cc2Cl)c1=O	.	.	.	18µM	.
O=C(O)c1ccc(/C=N/NC(=O)c2cc3ccccc3cc2O)cc1	.	.	.	31.6µM	.
CN(CC1CCCO1)S(=O)(=O)c1ccc(C(=O)Nc2nc(-c3ccccn3)cs2)cc1 (stereo unspecified)	.	?	.	32µM	-92
CCOC(=O)C1CCCN(C(=O)c2cc(-c3ccco3)nc3ccccc23)C1 (stereo unspecified)	.	?	.	3.5µM	.
O=S(=O)(NCC1CCN(c2ccc(S(=O)(=O)N3CCOCC3)cc2)CC1)c1ccc(F)cc1	.	.	.	/	.
COc1cccc(/C=N/n2c(-c3n[nH]c4c3CCC4)n[nH]c2=S)c1O	.	?	.	.	?
CCN(C(=O)c1ccc(S(=O)(=O)N2CCC(C)CC2)cc1)C1CCS(=O)(=O)C1 (stereo unspecified)	.	.	.	.	.
O=c1[nH]c(N/N=C\c2ccc3c(c2)OCO3)nc2ccccc12	.	?	.	.	-68
Cc1oc(C)c2c(=O)ccc3c(c12)OC(N)=C(C#N)C3c1ccc(F)cc1 (stereo unspecified)	.	.	.	28.2µM	.
SMILES	B2AR arrestin	Six1-Eya2 inh	Eya2 phos inh	L3MBTL1 inh	CtBP-E1A blk
NS(=O)(=O)c1ccc(Nc2ccccc2)c([N+](=O)[O-])c1	.	.	?	.	/
Nc1nnnn1/N=C/c1cc(Br)ccc1O	/	-92.3	/	/	-93.8
Cc1cc(C)nc(Nc2nc(C(N)c3ccccc3)cs2)n1 (stereo unspecified)	/	-69	/	/	-67
Nc1nc(Cl)nc2c1ncn2[C@@H]1O[C@H](COP(=O)(O)OP(=O)(O)OP(=O)(O)O)[C@@H](O)[C@H]1O	/	/	.	/	/
O=[N+]([O-])c1ccc(Cl)c(/C=N/n2c(-c3ccncc3)n[nH]c2=S)c1	.	-79	.	/	-73
COc1ccc(N2CCN(CCCNC(=O)Cn3c(=O)c4cccn4c4ccccc43)CC2)cc1	.	.	.	/	.
CCOc1ccccc1N1CCN(C2=C(NS(=O)(=O)c3cccs3)C(=O)c3ccccc3C2=O)CC1	.	-65.2	.	/	-75.6
CC1CC(C)CN(C(=O)c2ccc3c(c2NCCO)C(=O)c2ccccc2C3=O)C1 (stereo unspecified)	.	-70.0	.	/	?
c1coc(CNc2nc(-c3cccs3)cs2)c1	.	.	.	28µM	.
COc1ccc2c(c1OC)C(=O)OC2N1C(=O)CC[C@H]1C(=O)Nc1ccc2c(c1)OCO2 (stereo partly specified)	.	.	.	/	.
COc1cc(/C=N/N2C(C)CCCC2C)cc(Br)c1O (stereo unspecified)	.	.	.	.	.
COc1cccc(/C=N/NC(=O)c2[nH]c(C)c(C(=O)N/N=C/c3cccc(OC)c3)c2C)c1	.	-68.4	.	.	?
